In PubChem BioAssay:
The source made the active and inactive calls.

How the values were obtained:
[1] = compounds binding Alexa647 anti-His antibody – biochemical, small-molecule microarray, 635 nm fluorescence, artefact control for SMM control protein annotation, primary screen (AID 1128); details: higher = more signal;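 further: score merges feature fluorescence with signal-to-noise for each printed compound spot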
[2] = tested on: Human papillomavirus type 1a E7 protein (residues 1-88); assay: HPV1a E7 small-molecule binders, primary screen, biochemical, small-molecule microarray, residues 1-88, 635 nm (AID 1129); details: small-molecule microarray binding, fluorescence 635 nm; higher = more signal
[3] = target: Focal adhesion kinase 1 (Homo sapiens) (UniProt Q05397); assay: PTK2 protein binding on printed compound slides – biochemical, small-molecule microarray, 635/667 nm fluorescence, BSA, DTT, primary screen (AID 1130); details: 635 nm fluorescence, higher = more signal;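 further: composite of spot emission at 667 nm and signal to noise over triplicate slides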
Focal adhesion kinase 1 (Homo sapiens), sequence (Q05397 whole entry, looked up): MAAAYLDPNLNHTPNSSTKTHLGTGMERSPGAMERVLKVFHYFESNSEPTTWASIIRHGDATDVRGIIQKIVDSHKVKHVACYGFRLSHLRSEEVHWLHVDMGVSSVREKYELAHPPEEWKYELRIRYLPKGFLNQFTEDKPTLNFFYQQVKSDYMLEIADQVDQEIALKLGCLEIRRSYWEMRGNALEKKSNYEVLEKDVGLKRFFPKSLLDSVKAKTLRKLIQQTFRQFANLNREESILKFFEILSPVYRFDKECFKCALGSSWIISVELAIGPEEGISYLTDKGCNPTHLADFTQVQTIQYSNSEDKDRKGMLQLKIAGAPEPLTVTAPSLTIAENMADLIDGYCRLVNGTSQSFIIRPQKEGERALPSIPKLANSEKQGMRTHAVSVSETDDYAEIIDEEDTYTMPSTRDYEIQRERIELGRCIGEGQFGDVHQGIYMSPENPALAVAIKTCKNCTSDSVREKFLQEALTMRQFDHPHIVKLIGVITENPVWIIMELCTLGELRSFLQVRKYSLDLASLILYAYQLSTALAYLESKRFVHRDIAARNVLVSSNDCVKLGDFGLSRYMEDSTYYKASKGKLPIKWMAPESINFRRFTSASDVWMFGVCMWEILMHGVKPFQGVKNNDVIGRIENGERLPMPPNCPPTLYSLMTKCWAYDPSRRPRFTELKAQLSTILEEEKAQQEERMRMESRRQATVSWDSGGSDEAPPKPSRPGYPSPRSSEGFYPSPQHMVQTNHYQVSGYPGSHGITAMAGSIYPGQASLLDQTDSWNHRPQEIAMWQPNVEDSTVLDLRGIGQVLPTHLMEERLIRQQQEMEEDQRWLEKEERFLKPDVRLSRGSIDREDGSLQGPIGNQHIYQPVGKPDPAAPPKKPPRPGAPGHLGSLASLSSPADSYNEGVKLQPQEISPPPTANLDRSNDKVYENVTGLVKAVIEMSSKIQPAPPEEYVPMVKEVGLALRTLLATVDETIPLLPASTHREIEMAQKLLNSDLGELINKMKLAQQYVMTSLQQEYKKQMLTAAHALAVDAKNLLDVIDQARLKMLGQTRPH

[4] = tested on: Fibrinogen (Alexa647-labelled); assay: Alexa647-fibrinogen binding to printed small molecules – biochemical, small-molecule microarray, 635/667 nm fluorescence, artefact control for SMM control-protein annotation, profiling panel (AID 1131); details: fibrinogen-A647 binding fluorescence, higher = more signal;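 further: z-score merges 667 nm fluorescence with per-spot signal-to-noise over triplicate slides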
[5] = target: Follistatin (Homo sapiens) (UniProt P19883); assay: FST protein binding to printed compounds – biochemical, small-molecule microarray, 635/667 nm fluorescence, primary screen (AID 1132); details: 635 nm fluorescence, higher = more signal
Follistatin (Homo sapiens), sequence (P19883 whole entry, looked up): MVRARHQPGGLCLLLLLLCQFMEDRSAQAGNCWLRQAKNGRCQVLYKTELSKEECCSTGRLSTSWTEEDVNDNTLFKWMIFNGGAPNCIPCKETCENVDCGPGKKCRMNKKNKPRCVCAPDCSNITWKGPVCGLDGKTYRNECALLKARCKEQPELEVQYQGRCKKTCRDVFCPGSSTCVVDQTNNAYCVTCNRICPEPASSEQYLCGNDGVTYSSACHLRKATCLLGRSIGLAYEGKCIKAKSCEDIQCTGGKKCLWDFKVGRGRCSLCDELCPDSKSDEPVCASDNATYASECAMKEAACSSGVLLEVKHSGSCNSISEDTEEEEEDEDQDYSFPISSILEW

[6] = target: Fibroblast growth factor 2 (Homo sapiens) (UniProt P09038); assay: basic fibroblast growth factor binding to printed compounds – biochemical, small-molecule microarray, 635/667 nm fluorescence, primary screen (AID 1133); details: FGF2, fluorescence 635/667, higher = more signal
Fibroblast growth factor 2 (Homo sapiens), sequence (P09038 whole entry, looked up): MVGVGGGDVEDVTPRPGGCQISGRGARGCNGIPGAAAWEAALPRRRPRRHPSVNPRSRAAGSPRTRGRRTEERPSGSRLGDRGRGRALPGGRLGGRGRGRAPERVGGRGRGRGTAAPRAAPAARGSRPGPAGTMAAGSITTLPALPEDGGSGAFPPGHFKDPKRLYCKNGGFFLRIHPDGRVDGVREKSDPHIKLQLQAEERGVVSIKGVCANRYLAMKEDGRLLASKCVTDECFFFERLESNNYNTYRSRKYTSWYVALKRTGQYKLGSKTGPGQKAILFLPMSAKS

[7] = JC-1 mitochondrial potential readout, lung cancer cells – cell-based, A549, JC-1 fluorescence, basal, 24 h, 100 nL, profiling panel (AID 1138); details: higher = more signal;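 further: A549 lung adenocarcinoma cells under basal conditions with no added stimulus; test concentration not given here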
Lefty1 = Lefty1 protein binding to printed compounds – biochemical, small-molecule microarray, 635/667 nm fluorescence, primary screen (AID 1139); details: fluorescence 635/667, higher = more signal
[8] = tested on: wheat germ agglutinin (Triticum aestivum), Alexa647-labelled; assay: Alexa647-WGA lectin binding to printed small molecules – biochemical, small-molecule microarray, 635/667 nm fluorescence, artefact control for SMM control-protein annotation, profiling panel (AID 1140); details: WGA-A647 binding, 635 nm fluorescence, higher = more signal;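 further: score merges 667 nm feature emission with signal to noise over triplicate slides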
[9] = target: Luciferin 4-monooxygenase (Photinus pyralis) (UniProt P08659); assay: inhibition of purified Photinus pyralis luciferase – biochemical, luminescence, purified enzyme, 2006 set, primary screen (AID 1141); details: purified firefly luciferase, SteadyGlo luminescence, 30 min; higher = more signal, called active from +8 up or from −8 down;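 further: cell-free assay with purified firefly luciferase at 100 ng per well in PBS; test concentration not given here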
Luciferin 4-monooxygenase (Photinus pyralis), sequence (P08659 whole entry, looked up): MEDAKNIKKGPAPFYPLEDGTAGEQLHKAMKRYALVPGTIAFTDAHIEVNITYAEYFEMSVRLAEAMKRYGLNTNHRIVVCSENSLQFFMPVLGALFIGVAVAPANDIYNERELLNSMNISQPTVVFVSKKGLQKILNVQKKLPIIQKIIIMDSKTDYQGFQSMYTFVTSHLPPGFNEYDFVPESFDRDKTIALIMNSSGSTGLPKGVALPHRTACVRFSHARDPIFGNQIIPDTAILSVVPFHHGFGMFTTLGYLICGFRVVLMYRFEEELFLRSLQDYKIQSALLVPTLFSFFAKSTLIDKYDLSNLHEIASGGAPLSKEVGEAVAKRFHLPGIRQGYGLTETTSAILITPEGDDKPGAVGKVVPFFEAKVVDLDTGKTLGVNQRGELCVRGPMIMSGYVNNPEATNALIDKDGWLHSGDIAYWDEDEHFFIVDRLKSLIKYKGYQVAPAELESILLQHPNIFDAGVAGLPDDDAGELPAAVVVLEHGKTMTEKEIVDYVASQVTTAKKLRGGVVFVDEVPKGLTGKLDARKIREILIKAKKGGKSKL

Row | SMILES | composite z-score [1] | composite z-score [2] | composite z-score [3] | composite z-score [4] | composite z-score [5] | composite z-score [6] | z-score [7] | composite z-score (Lefty1) | composite z-score [8] | z-score [9]
1 | C=C(COC)/C(=C/C[C@H](OC(=O)c1ccncc1)c1cccc(OCCO)c1)c1cnc2ccccc2c1 | 2.08 | 1.22 | 0.521 | 0.893 | 1.36 | 0.694 | 0.365 | 1.62 | 1.4 | -0.631 (inactive)
2 | CCOC(=O)C1=CCC(c2cc3ccccc3[nH]2)N(S(=O)(=O)c2ccccc2[N+](=O)[O-])C1 (stereo not given) | 0.584 | 1.2 | 0.501 | 0.0547 | 0.574 | -0.103 | 1.05 | 0.306 | 0.896 | -0.0781 (inactive)
3 | COc1ccc(CCNC(=O)[C@@H]2c3ccccc3C(=O)N(CC34CC5CC(CC(C5)C3)C4)[C@H]2c2ccc(CO)cc2)cc1 | 1.3 | 1.15 | 0.548 | 0.61 | 1.07 | 1.47 | 0.125 | 0.867 | 0.965 | 1.36 (inactive)
4 | [N-]=[N+]=NCc1ccccc1C[C@@]1(C(=O)O)N=C(c2ccc(OCCCO)cc2)O[C@@H]1c1ccccc1CN=[N+]=[N-] | 0.705 | 1.17 | -0.0333 | 0.989 | 1.02 | 0.679 | -0.253 | 0.594 | 0.51 | -0.593 (inactive)
5 | O=C1c2ccccc2[C@](Cc2ccccc2I)(C(=O)O)[C@H](c2ccc(CO)cc2)N1Cc1ccccc1 | 0.729 | 0.0602 | 2.7 | 0.303 | -0.584 | -0.42 | 0.068 | -0.827 | 0.471 | -0.443 (inactive)
6 | NC(=O)NCC#Cc1ccc2c(c1)[C@]1(C(=O)N2)[C@H](C(=O)N2CCCCCCC2)[C@H]2C(=O)O[C@H](c3ccccc3)[C@H](c3ccccc3)N2[C@@H]1c1ccc(O)cc1 | 0.0328 | 1.01 | 0.568 | 0.879 | 1.52 | 1.15 | -1.16 | 0.784 | 1.15 | -0.161 (inactive)
7 | CC(C)C[C@@H]1NC(=O)C([C@@H](C)OCc2ccccc2)NC(=O)[C@@]23C(=O)N[C@@H](Cc4ccccc4)C2[C@H](C)[C@@]2(C)O[C@H]2C3/C=C/CC/C=C/CNC1=O (stereo not given in full) | 0.48 | 0.809 | 0.87 | -0.209 | 0.761 | 1.11 | 0.728 | 0.659 | 0.503 | 0.533 (inactive)
8 | COc1ccc(NN2C(C(O)c3ccc(OC)cc3)C=CC3C(=O)N(C4CCCCC4)C(=O)C32)cc1 (stereo not given) | 0.679 | 1.18 | 0.349 | 0.92 | 0.977 | -0.0659 | 0.017 | 0.433 | 0.701 | 1.25 (inactive)
9 | CC(C)[C@@H](C(=O)O)n1cc(-c2ccccc2)nn1 | 0.808 | 1.14 | 0.866 | 0.924 | 0.098 | 0.112 | -0.138 | -0.0617 | 1.15 | 0.131 (inactive)
10 | COC(=O)[C@@]1(Cc2ccccc2)[C@H]2c3cc(C(=O)N4CCCC4)n(Cc4ccc(C(F)(F)F)nc4)c3C[C@H]2CN1C(=O)c1ccccc1 | 0.472 | 1.28 | 1.23 | 1.06 | 0.778 | -0.38 | 1.32 | 0.333 | 1.05 | 2.36 (inactive)
11 | CCOC(=O)C[C@H]1[C@H](OC(=O)Cc2ccc3c(c2)OCO3)[C@@H](NC(=O)c2ccccc2)c2cc(OCCCO)ccc2N1C(=O)Cc1ccc(OC)cc1 | 0.752 | 0.263 | 0.161 | 0.792 | 0.19 | -0.027 | 0.291 | 0.305 | 0.674 | 0.296 (inactive)
12 | COc1ccc([Si](C)(C)[C@H]2[C@H](CCn3cc([C@H](O)c4ccccc4)nn3)O[C@@]3(C(=O)N(c4ccccc4)c4ccccc43)[C@@H]2C)cc1 | 0.448 | -0.431 | -0.4 | -0.651 | 1.24 | 0.195 | 0.903 | 1.51 | 0.428 | 0.687 (inactive)
13 | CN1C=C(C(=O)OCCS(C)(=O)=O)C(C(=O)OCCS(C)(=O)=O)=CC(CCCO)=CC1c1ccc(CN2CCCC2)cc1 (stereo not given) | 1.29 | 1.26 | 0.666 | 0.894 | 1.06 | 0.546 | 3.43 | 1.23 | 0.837 | -2.16 (inactive)
14 | C=CCC(OC(C)=O)[C@@H]1[C@@H](N(Cc2ccc(-c3cccc(C(F)(F)F)c3)o2)C(=O)c2cccc3ccccc23)c2cc(OCCCO)ccc2N1C(=O)c1ccc2ccccc2n1 (stereo not given in full) | -0.188 | -0.696 | -0.323 | -0.0203 | 0.587 | 0.0226 | -0.431 | 0.375 | -0.0681 | 0.587 (inactive)
15 | COc1ccc(CCNC(=O)[C@@]2(Sc3ccc(C)cc3)CC(=O)N(Cc3cc(C(F)(F)F)cc(C(F)(F)F)c3)[C@@H]2c2ccc(CO)cc2)cc1 | -0.588 | -1.49 | -0.545 | -1.07 | -1.83 | -2.57 | -0.138 | -1.25 | 0.0191 | -0.877 (inactive)
16 | CC(C)C[C@@H]1NC(=O)[C@H]2C[C@@H](C(=O)NCCCCCCNC(=O)CS)[C@@H](c3ccc(O)cc3)N2C1=O | 2.26 | 1.22 | 0.87 | 0.0675 | 1.3 | 1.78 | -1.02 | 0.543 | 0.0059 | -0.938 (inactive)
17 | CCCC=C(CCC)[C@@H](NC(=O)c1ccccc1)c1ccc(C(=O)OC)cc1 | 0.877 | 0.598 | -0.17 | 0.214 | 1.06 | 1.1 | -1.71 | 0.439 | -0.0525 | 1.5 (inactive)
18 | COCCOC(=O)N1C(=O)[C@@]2(c3cc(C#CC4=CCCCC4)ccc31)[C@H](c1ccc(OCCO)cc1)N1[C@H](c3ccccc3)[C@H](c3ccccc3)OC(=O)[C@H]1[C@@H]2C(=O)N1CCCCCCC1 | 1.11 | 0.929 | 0.267 | 0.818 | 1.41 | 1.42 | -0.744 | 1.21 | 0.743 | -2.78 (inactive)
19 | C=CCNC(=O)[C@H]1[C@@H]2C(=O)O[C@@H](c3ccccc3)[C@@H](c3ccccc3)N2[C@@H](c2ccccc2OCCO)[C@]12C(=O)N(C(=O)OCCOC)c1ccccc12 | 1.23 | 1.22 | 0.706 | 0.887 | 0.465 | 0.849 | -0.276 | 0.583 | 1.07 | 0.206 (inactive)
20 | COCCOC(=O)N1C(=O)[C@@]2(c3cc(C#CCC(C(=O)OC)C(=O)OC)ccc31)[C@H](C(N)=O)[C@H]1C(=O)O[C@H](c3ccccc3)[C@H](c3ccccc3)N1[C@@H]2c1ccc(OCCO)cc1 | 1.37 | 1.22 | 0.985 | 0.923 | 1.25 | 1.1 | -1.07 | 0.596 | 0.762 | -0.409 (inactive)
21 | O=C1C2C=CC(C(O)c3cccs3)N(Nc3ccccc3)C2C(=O)N1c1ccccc1 (stereo not given) | -0.0476 | -0.741 | 0.948 | 0.183 | 0.761 | -0.473 | -0.4 | -0.289 | 0.253 | -0.802 (inactive)
22 | COc1ccc(CCNC(=O)[C@@]2(C)c3ccccc3C(=O)N(Cc3cc(C(F)(F)F)cc(C(F)(F)F)c3)[C@H]2c2ccc(CO)cc2)cc1 | 0.202 | 1.07 | 0.431 | -0.0796 | 1.19 | 0.491 | 0.502 | 0.0292 | 0.367 | -0.868 (inactive)
23 | COC(=O)C1=CC(CCCO)=CC(c2ccc(CN3CCCC3)cc2)N(Cc2sc3ccccc3c2Cl)C=C1C(=O)OC (stereo not given) | 3.17 | 1.23 | 0.579 | 1.05 | 0.59 | 0.709 | 4.12 | 0.377 | 1.34 | -2.8 (inactive)
24 | O=C(NCC(F)(F)F)[C@@H]1c2ccccc2C(=O)N(CC23CC4CC(CC(C4)C2)C3)[C@H]1c1ccc(CO)cc1 | 1.08 | 0.722 | 1.46 | 0.378 | 1.16 | 1.15 | 0.588 | 0.827 | 0.393 | 0.972 (inactive)
25 | C=CCN1C(=O)[C@]2(O[C@H](CCO)[C@@H]([Si](C)(C)c3ccc(OC)cc3)[C@@H]2C)c2ccccc21 | 0.0171 | 0.745 | -0.0378 | 0.641 | -0.862 | -0.14 | -1.83 | 0.058 | 0.134 | -0.43 (inactive)
26 | C=C(COC)C(=O)CC[C@@H](OC(=O)c1cccnc1)c1cccc(OCCO)c1 | -0.007 | 0.23 | -0.437 | -1.48 | 1.29 | 0.773 | 0.525 | 1.19 | 0.981 | -2.86 (inactive)
27 | C[C@@H](OCc1ccccc1)C1NC(=O)[C@@]23C(=O)N[C@@H](Cc4ccccc4)C2[C@H](C)[C@@]2(C)O[C@H]2C3/C=C/C/C=C\CNC(=O)[C@H](Cc2ccccc2)NC1=O (stereo not given in full) | 0.276 | -0.197 | -0.422 | 0.569 | 0.793 | 0.803 | -0.227 | 0.557 | -0.228 | -3.26 (inactive)
28 | CN1C(=O)C2C=CC(C(O)c3ccc(-c4ccccc4)s3)N(Nc3ccccc3)C2C1=O (stereo not given) | 1.33 | 1.19 | 0.283 | 0.96 | 1.12 | -0.0002 | 0.5 | -0.304 | 1.07 | 0.17 (inactive)
